Measured values published in ChEMBL document CHEMBL4513216, “Probing the Open Global Health Chemical Diversity Library for Multistage-Active Starting Points for Next-Generation Antimalarials” (ACS Infect Dis, 2020).
Hit rate of the full screen: of about 69,000 compounds, about 8,600 (12%) showed an effect of 50% or more. Shown is part of a subset that was picked to be rich in strong results.

Each compound was assayed on Plasmodium berghei (assay: Screen against P. berghei liver stage (PbLuc), transformed with Luciferase, at 10uM). Settings: tested at 10 uM.
Assay type: functional, HepG2

Point of comparison: N#Cc1ccc(C(=O)N2CCn3c(Cn4cccn4)cnc3C2)cc1, INHIBITION 7.11%. Against it:
- COCCN1CCC2(CC1)CC(N1CCOCC1)c1ccc(C)cc12 (stereo not given) — higher, 48.4%
- CCC(=O)N1CCC2(CC1)CC(N1CCOCC1)c1cc(C)ccc12 (stereo not given) — higher, 61.8%
- COCCN1CCC2(CC1)CC(N1CCOCC1)c1cc(C)ccc12 (stereo not given) — higher, 87.4%
- Cc1ccc2c(c1)C(N1CCOCC1)CC21CCNCC1 (stereo not given) — higher, 38.5%
- Cc1ccc2c(c1)C1(CCNCC1)CC2N1CCOCC1 (stereo not given) — lower, -58.9%
- COCC(=O)N1CCC2(CC1)CC(N1CCOCC1)c1ccc(C)cc12 (stereo not given) — lower, -24.8%
- O=C(c1sccc1C1CC1)N1CCN(c2cnccn2)CC1 — higher, 44%
- CN(Cc1n[nH]c2c1CCCC2)c1nc2c(c(=O)[nH]1)CCNCC2 — higher, 10.4%
- CN(C)c1nc2c(c(N(C)Cc3n[nH]c4c3CCCCC4)n1)CCNC2 — higher, 26.8%
- CN(Cc1n[nH]c2c1CCC2)c1nc(C2CCCC2)nc2c1CNC2 — higher, 26.8%
- CN(Cc1cc2n(n1)CCNC2)Cc1n[nH]c2c1CCCCC2 — higher, 44.3%
- CN(Cc1n[nH]c2c1CCCC2)c1nc(C2CC2)nc2c1CCNCC2 — higher, 62.8%
- CN(C)c1nc2c(c(N(C)Cc3n[nH]c4c3CCCC4)n1)CCNCC2 — higher, 70.2%
- COc1c(C(=O)NCc2cccnc2)nnn1Cc1ccccc1 — lower, 2.69%
- COc1ccc(F)c(CN2CCCC(O)(CNC3CCCCC3)C2=O)c1 (stereo not given) — lower, 4.48%
- COc1ccc(F)c(CN2CCCC(O)(CNCC(C)(C)C)C2=O)c1 (stereo not given) — higher, 71.7%
- COc1ccc(F)c(CN2CCCC(O)(CNCc3ccon3)C2=O)c1 (stereo not given) — higher, 52%
- CC(C)(C)CNCC1(O)CCCN(Cc2ccccc2F)C1=O (stereo not given) — higher, 7.17%
- COc1ccc(F)c(CN2CCCC(O)(CNCc3ccoc3)C2=O)c1 (stereo not given) — higher, 34.1%
- COc1ccc(F)c(CN2CCCC(O)(CNCc3ncc[nH]3)C2=O)c1 (stereo not given) — higher, 33.2%
- CCc1cccc(C)c1NC(=O)NCCCN(CC)S(C)(=O)=O — lower, -17.7%
- Cc1cc(C)n(C2CCCN(C(=O)Cc3cccc(F)c3)C2)n1 (stereo not given) — higher, 19.4%
- CC1c2ncc(Cn3cccn3)n2CCN1S(C)(=O)=O (stereo not given) — higher, 43%
- Cc1noc(C2CCCCN2C(=O)NC2CCCC2)n1 (stereo not given) — lower, -43.4%
- Cc1nc(CN2CCc3cc(C(=O)O)c(N(C)C)nc3CC2)cs1 — higher, 19.4%
- O=C(NCCO)c1cc(-c2ccc3c(c2)CCO3)n[nH]1 — lower, 5.85%
- O=C(NCCCO)c1cc(-c2ccc3c(c2)CCO3)n[nH]1 — lower, -49.2%
- CN(C)CCCNC(=O)c1cc(-c2ccc3c(c2)CCO3)n[nH]1 — higher, 54.5%
- CSC(C)C(=O)NCCC(=O)N1CCN(c2ccccn2)CC1 (stereo not given) — higher, 39.2%
- CN(Cc1cccnc1)CC1(O)CCCN(CC(C)(C)C)C1=O (stereo not given) — higher, 44.7%
- CN(Cc1ccccc1)CC1(O)CCCN(Cc2ccc(F)cc2)C1=O (stereo not given) — higher, 31.1%
- CN(Cc1ccccc1)CC1(O)CCCN(CC(C)(C)C)C1=O (stereo not given) — higher, 51.8%
- O=C1NCCN1CCNCC1(O)CCCN(CCC2CCCCC2)C1=O (stereo not given) — lower, -48.7%
- O=C1N(CCCc2ccccc2)CCCC1(O)CNCC1CCCCC1 (stereo not given) — higher, 39.5%
- CN(Cc1ccccc1)CC1(O)CCCN(CCC2CCCCC2)C1=O (stereo not given) — higher, 63.7%
- Cc1cc(CN(C)CC2(O)CCCN(CCC3CCCCC3)C2=O)no1 (stereo not given) — higher, 32.3%
- CN(Cc1ccc(F)cc1)CC1(O)CCCN(CC(C)(C)C)C1=O (stereo not given) — higher, 28.5%
- O=C1N(CCC2CCCCC2)CCCC1(O)CNCCc1ccccc1 (stereo not given) — higher, 56.9%
- Cc1nc(CN2CCCC(N(C)CC3(O)CCCCC3)C2)no1 (stereo not given) — lower, -3.2%
- Cc1cccc(CN2CCS(=O)(=O)[C@@H]3CCN(S(C)(=O)=O)CC[C@@H]32)n1 — higher, 39.3%
- CC(C)c1cc(C(=O)NCCN2CCCCC2CO)on1 (stereo not given) — higher, 15%
- CCN1CCCC12CCN(C(=O)c1ccsc1)CC2 — higher, 36.9%
- O=C(c1cc2c(s1)CCC2)N1CCCC1c1noc(C2CC2)n1 (stereo not given) — lower, -56.7%
- Cc1nnc(NC(=O)NCc2ccc(N3CCOCC3)nc2)s1 — lower, -43.6%
- CC(O)CNCc1c(C(C)C)nn(C)c1N1CCOCC1 (stereo not given) — lower, 3.8%
- CCOC(=O)CC(c1cccc(OC)c1OC)c1c(C)[nH][nH]c1=O (stereo not given) — lower, 3.6%
- c1cnc(NC2COC3(CCN(Cc4cc[nH]n4)CC3)C2)nc1 (stereo not given) — higher, 26.3%
- O=C(NC[C@]12COC[C@H]1CN(CC1CCOCC1)C2)c1ccccc1 — higher, 30.3%
- Cc1ncsc1CN1C[C@@H]2COC[C@]2(CNC(=O)c2ccco2)C1 — higher, 14.8%
- O=C(NC[C@]12COC[C@H]1CN(Cc1ccco1)C2)c1ccccc1 — higher, 54.7%
- Cn1cc(CN2C[C@@H]3COC[C@]3(CNC(=O)c3ccccc3)C2)cn1 — higher, 30.3%
- Cc1cc(CN2C[C@@H]3COC[C@]3(CNC(=O)c3ccco3)C2)no1 — higher, 20.6%
- Cn1cc(CN2C[C@@H]3COC[C@]3(CNC(=O)c3ccco3)C2)cn1 — higher, 52%
- Cc1ccsc1CN1C[C@@H]2COC[C@]2(CNC(=O)c2ccco2)C1 — higher, 63.7%
- O=C(NC[C@]12COC[C@H]1CN(Cc1nccs1)C2)c1ccccc1 — higher, 23.7%
- O=C(NC[C@]12COC[C@H]1CN(Cc1ccncc1)C2)c1ccco1 — higher, 18.2%
- Cn1ccnc1CN1CCCN(C(=O)c2ccc(O)nc2)CC1 — lower, -24.3%
- CN(C)S(=O)(=O)NCc1nn(CCN2CCCC2)c(=O)c2ccccc12 — lower, 5.03%
- Cc1nn(C)c2ncnc(NCc3nncn3C3CCCCC3)c12 — lower, -58.1%
- CC(C)c1cc(C(=O)N2C[C@@H]3CC[C@H]2CN(Cc2ccccn2)C3)no1 — higher, 41.8%
- CC(NC(=O)c1ccsc1)c1ccc2c(c1)NC(=O)CO2 (stereo not given) — higher, 29.25%
- Cc1cc(C)n(CCNC(=O)c2cc(C3CC3)n[nH]2)n1 — higher, 20.8%
- CCC(CC)C(=O)n1ccn(S(=O)(=O)c2ccc(C)cc2)c1=O — higher, 14.3%
- Cn1c2c(ccc1=O)CCN(Cc1ccoc1)CC2 — lower, -93%
- c1csc(N2CCCN(Cc3noc(C4CC4)n3)CC2)n1 — higher, 7.67%
- O=C(NC1CC1)N1CCn2c(Cn3cccn3)cnc2C1 — higher, 24.1%
- O=C(NCc1ccccc1)N1CCn2c(Cn3cccn3)cnc2C1 — higher, 39.2%
- O=C(N1CCCC1)N1CCn2c(Cn3cccn3)cnc2C1 — higher, 38.1%
- c1cnn(Cc2cnc3n2CCN(CC2CCCCC2)C3)c1 — higher, 59%
- O=C([C@@H]1CCCO1)N1CCn2c(Cn3cccn3)cnc2C1 — higher, 28.7%
- O=C(NCc1cccnc1)N1CCn2c(Cn3cccn3)cnc2C1 — higher, 57.9%
- CN(C)C(=O)N1CCn2c(Cn3cccn3)cnc2C1 — higher, 62.5%
- O=S(=O)(C1CC1)N1CCn2c(Cn3cccn3)cnc2C1 — higher, 41%
- CC1CCN(C(=O)c2cnc(CC3CCCN(C)C3)cn2)CC1 (stereo not given) — higher, 24.4%
- Cc1cccc(CN2Cc3[nH]nc(COc4cccnc4)c3C2)n1 — higher, 34.9%
- CCS(=O)(=O)CCNC(=O)NC(C)c1ccc(C)s1 (stereo not given) — higher, 17%
- Cc1oc(C(=O)O)cc1S(=O)(=O)Nc1ccccc1F — higher, 34.7%
- O=S(=O)(c1cn[nH]c1)N1CCCC(O)(CN2CCOCC2)CC1 (stereo not given) — higher, 13.125%
- CC(=O)Nc1nc(C(=O)N2CCCC2c2noc(C3CC3)n2)cs1 (stereo not given) — lower, 2.3%
- CCCn1ccnc1CN1CCN(C2CCOCC2)CC(C(N)=O)C1 (stereo not given) — higher, 20.8%
- CSc1ccc(CN(CCO)C(=O)CCOc2ccccc2)cc1 — higher, 15.7%
- Cc1ccc(C(=O)NCc2cccnc2N(C)C)s1 — lower, -85%
- Cc1nnsc1C(=O)NCc1cccnc1N(C)Cc1ccccc1 — higher, 44.6%
- Cc1ncsc1C(=O)NCc1cccnc1N(C)CCc1ccccn1 — higher, 52.5%
- Cc1noc(C)c1C(=O)NCc1cccnc1N(C)C — lower, -25.66%
- Cc1nnsc1C(=O)NCc1cccnc1N(C)C — higher, 51.5%
- Cc1ccsc1C(=O)NCc1cccnc1N(C)CCc1ccccn1 — higher, 9.91%
- Cc1ncsc1C(=O)N(Cc1ccccn1)C1CC1 — lower, -2.95%
- Cc1oc(C)c(C(=O)NCc2cccnc2N(C)C)c1C — higher, 50.4%
- Cc1ccc(C(=O)NCc2cccnc2N(C)C)o1 — higher, 12.35%
- CCc1nc(C2CCCN2C(=O)Cc2cccs2)no1 (stereo not given) — lower, 5.9%
- CSc1ccccc1C(C(=O)O)N(C)CC1CCOCC1 (stereo not given) — lower, -0.27%
- CCCc1cc(C(=O)NCCN2CCCS2(=O)=O)[nH]n1 — lower, -40.96%
- O=C(c1cc(Cl)c2c(c1)OCO2)N1CCCC(n2cncn2)C1 (stereo not given) — higher, 29.7%
- C[C@@H]1CN(Cc2ccccn2)C[C@]12CCN(Cc1cccnc1)C2=O — lower, -38.1%
- N#CC1(C(=O)N2C[C@H](Nc3ncccn3)[C@@H](C3CC3)C2)CCOCC1 — lower, -28.4%
- Cc1ccnc(OC[C@@]23CCO[C@@H]2CCN(S(C)(=O)=O)C3)n1 — higher, 57.1%
- Cc1ccnc(OC[C@@]23CCO[C@@H]2CCN(C2CCC2)C3)n1 — lower, -16.9%
- Cc1ccnc(OC[C@@]23CCO[C@@H]2CCN(c2ncccn2)C3)n1 — higher, 23.3%
- CN(CCc1ccccc1)Cc1cnc(C2(C)CCCCO2)nc1 (stereo not given) — higher, 10.871%
- COc1cc(CN2C[C@H](OC)[C@]3(CCCO3)C2)ccc1F — higher, 35.2%
- Cc1ccnc(C(NC(=O)c2ccc(O)nc2C)C2CC2)n1 (stereo not given) — lower, 2.65%
- Cc1ccnc(C(NC(=O)c2sc(C)nc2C)C2CC2)n1 (stereo not given) — higher, 63.5%
- Cc1ccnc(C(NC(=O)c2oc(C)nc2C)C2CC2)n1 (stereo not given) — higher, 38.5%
